Experimental data: the antibiotic and cytotoxicity screens of Wong et al. (2023)
Screen size: about 39,000 compounds; about 1,500 (3.8%) were called active. This excerpt belongs to a sample that is enriched for actives.

Test system: HSkMC (human skeletal muscle cells)
Assay: cytotoxicity call (relative viability < 0.9)
Conditions: 10 µM

SMILES	cytotoxicity call
C=CCC[C@@H](Cc1ccc(F)cc1)C(=O)OC[C@@H](Cc1ccccc1)NC(=O)[C@H](CC=C)CC(=O)N(CCO)Cc1ccccc1	inactive
CCC[C@@H](O)C#Cc1cnc2c(c1)C(=O)N([C@H](C)CO)C[C@H](C)[C@H](CN(C)C(=O)Nc1ccc(F)cc1)O2	inactive
O=C(Nc1cc(Cl)ccc1Cl)c1cc(Cl)ccc1NS(=O)(=O)c1ccc(Cl)c([N+](=O)[O-])c1	inactive
CC(C)NC(=O)N(C)C[C@@H]1OCCCC[C@@H](C)Oc2ccc(NS(=O)(=O)c3cn(C)cn3)cc2C(=O)N([C@@H](C)CO)C[C@H]1C	inactive
CCCCCCCCNC(C)C(O)c1ccc(SC(C)C)cc1 (stereo unspecified)	active
C[C@H]1CN([C@@H](C)CO)C(=O)c2cc(NC(=O)C3CC3)ccc2O[C@H]1CN(C)Cc1ccc(Oc2ccccc2)cc1	inactive
C[C@@H]1CCCCO[C@H](CN(C)S(C)(=O)=O)[C@@H](C)CN([C@H](C)CO)C(=O)c2cc(NS(=O)(=O)c3ccc(F)cc3)ccc2O1	inactive
C[C@@H]1CN([C@H](C)CO)C(=O)c2cc(NS(=O)(=O)c3cccs3)ccc2O[C@@H]1CN(C)S(=O)(=O)c1ccc(F)cc1	inactive
CCCCn1c(SCC(N)=O)nc2c1c(=O)n(C)c(=O)n2C	inactive
C[C@H](CO)N1C[C@H](C)[C@H](CN(C)Cc2ccc(C(=O)O)cc2)Oc2ccc(NC(=O)Nc3ccc(C(F)(F)F)cc3)cc2CC1=O	inactive
CC(=O)O[C@H]1C[C@@]2(C)[C@H]3CC=C4[C@@H](C[C@@H](O[C@H]5O[C@@H](CO)[C@@H](O)[C@@H](O)[C@@H]5O)[C@@H](O)C4(C)C)[C@@]3(C)CC[C@@]2(C)[C@@H]1C(C)(O)C(=O)CCC(C)(C)O (stereo partly specified)	inactive
C[C@@H]1CN([C@H](C)CO)C(=O)Cc2cc(NC(=O)Nc3ccc4c(c3)OCO4)ccc2O[C@@H]1CN(C)C(=O)Nc1cccc2ccccc12	inactive
C[C@@H]1CN([C@H](C)CO)C(=O)c2cc(NS(=O)(=O)c3ccccc3)ccc2O[C@@H]1CN(C)S(=O)(=O)c1cccs1	inactive
COCOc1ccc2cc(Br)ccc2c1-c1c(OCOC)ccc2cc(Br)ccc12	active
COc1ccc(S(=O)(=O)N2c3ccc(Cl)cc3[C@](O)(c3ccccc3Cl)[C@@H]2C(=O)N2CCC[C@H]2C(N)=O)cc1OC	inactive
C[C@H]1CN([C@@H](C)CO)C(=O)Cc2cc(NC(=O)C3CCCCC3)ccc2O[C@H]1CN(C)Cc1ccc(Cl)c(Cl)c1	inactive
C[C@H](CO)N1C[C@H](C)[C@@H](CN(C)CC2CCCCC2)Oc2c(NC(=O)Nc3ccc(C(F)(F)F)cc3)cccc2C1=O	active
Cc1cc(C(=O)c2cc3cc(Cl)ccc3o2)ccc1Cl	inactive
COC(=O)c1c(CC[C@@H](CO)NC(=O)N[C@@H](Cc2ccccc2)Cn2cc(-c3ccccn3)nn2)oc(C(=O)N2CCOCC2)c1C(=O)OC	inactive
O=S(=O)(NCC[C@@H]1CC[C@H](NS(=O)(=O)c2cccc(Cl)c2)[C@@H](CO)O1)c1cccc(F)c1	inactive
C[C@@H]1CN([C@H](C)CO)C(=O)c2cc(NC(=O)Nc3ccc(C(F)(F)F)cc3)ccc2O[C@@H](C)CCCCO[C@H]1CN(C)C(=O)Nc1ccc(F)cc1	inactive
C[C@@H]1CN([C@@H](C)CO)C(=O)c2cccc(NC(=O)Nc3cccc4ccccc34)c2O[C@H]1CN(C)S(=O)(=O)c1ccccc1	inactive
Cc1ccc(S(=O)(=O)Nc2ccc3c(c2)CC(=O)N([C@H](C)CO)C[C@@H](C)[C@@H](CN(C)Cc2ccc(-c4ccccc4)cc2)O3)cc1	active
Cc1ccc(S(=O)(=O)Nc2ccc3c(c2)C(=O)N([C@@H](C)CO)C[C@@H](C)[C@H](CN(C)Cc2ccc(-c4ccccc4)cc2)O3)cc1	inactive

SMILES	cytotoxicity call
CC(C)NC(=O)N(C)C[C@H]1OCc2cn(nn2)CCCC(=O)N([C@H](C)CO)C[C@H]1C	inactive
CN1CCN(C(=O)[C@@H]2[C@@H](CO)[C@@H]3Cn4c(cccc4=O)[C@H]2N3S(=O)(=O)c2ccccc2F)CC1	inactive
CC(C)NC(=O)N(C)C[C@@H]1OCCCC[C@H](C)Oc2ccc(NC(=O)Nc3ccc(C(F)(F)F)cc3)cc2C(=O)N([C@@H](C)CO)C[C@H]1C	inactive
C[C@@H]1CCCCO[C@@H](CN(C)CC2CC2)[C@H](C)CN([C@H](C)CO)C(=O)c2cc(NC(=O)Nc3cccc4ccccc34)ccc2O1	inactive
C[C@@H]1CCCCO[C@@H](CN(C)C(=O)c2ccccc2)[C@@H](C)CN([C@H](C)CO)C(=O)c2cc(NC(=O)Nc3ccc(C(F)(F)F)cc3)ccc2O1	inactive
C[C@@H]1CN([C@@H](C)CO)C(=O)Cc2cc(NC(=O)Nc3ccc(F)cc3)ccc2O[C@@H]1CN(C)Cc1ccc(-c2ccccc2)cc1	inactive
CN1C(=O)CO[C@H]2CN(C(=O)NCc3cccnc3)C[C@@H]21	inactive
C[C@H](CO)N1C[C@H](C)[C@@H](CN(C)C(=O)Cc2ccccc2)Oc2ncc(C#CC3(O)CCCC3)cc2C1=O	inactive
C[C@H]1CN([C@@H](C)CO)C(=O)c2cc(NC(=O)Nc3cccc4ccccc34)ccc2O[C@@H]1CN(C)Cc1ccc(C(=O)O)cc1	inactive
Cc1ccc(S(=O)(=O)N(C)C[C@@H]2Oc3ccc(NS(=O)(=O)c4cccs4)cc3C(=O)N([C@@H](C)CO)C[C@@H]2C)cc1	inactive
C[C@H](CO)N1C[C@H](C)[C@@H](CN(C)C(=O)Nc2ccc(C(F)(F)F)cc2)Oc2ncc(-c3ccc(C#N)cc3)cc2C1=O	inactive
O=C(C[C@@H]1C[C@H]2c3cc(NC(=O)NC4CCCC4)ccc3O[C@H]2[C@H](CO)O1)NCc1ccc2c(c1)OCO2	inactive
C[C@H]1CN([C@@H](C)CO)C(=O)c2cc(NC(=O)CCCN(C)C)ccc2O[C@@H]1CN(C)Cc1ccc(Oc2ccccc2)cc1	inactive
CC(C)NC(=O)Nc1ccc2c(c1)CC(=O)N([C@@H](C)CO)C[C@@H](C)[C@H](CN(C)C(=O)NC1CCCCC1)O2	inactive
COCCNC(=O)C[C@H]1CC[C@@H]2[C@@H](COc3ccc(NS(=O)(=O)c4ccc(Cl)cc4)cc3C(=O)N2C)O1	inactive
C[C@@H]1CCCCO[C@@H](CN(C)Cc2ccc3c(c2)OCO3)[C@@H](C)CN([C@H](C)CO)C(=O)c2cc(NC(=O)Nc3cccc4ccccc34)ccc2O1	inactive
NC1CCN(C(=O)N2CCCC2)CC1	inactive
C[C@@H]1CN([C@H](C)CO)C(=O)c2cccc(NC(=O)Nc3ccc(C(F)(F)F)cc3)c2O[C@H]1CN(C)Cc1ccc(Cl)c(Cl)c1	active
C[C@@H]1CN([C@H](C)CO)C(=O)c2cc(NS(=O)(=O)c3ccc(Cl)cc3)ccc2O[C@@H](C)CCCCO[C@H]1CN(C)Cc1ccc(Cl)c(Cl)c1	active
C[C@@H]1CCCCO[C@H](CN(C)CC2CCCCC2)[C@@H](C)CN([C@H](C)CO)C(=O)c2cc(NC(=O)Nc3cccc4ccccc34)ccc2O1	active
C[C@@H]1CN([C@@H](C)CO)S(=O)(=O)c2ccc(-c3ccccc3F)cc2O[C@H]1CN(C)Cc1cncnc1	inactive
CC(C)(Sc1cc(C(C)(C)C)c(O)c(C(C)(C)C)c1)Sc1cc(C(C)(C)C)c(OCC(=O)O)c(C(C)(C)C)c1	active
COc1cc(C=CC(=O)N2CCCCCCC2)cc(OC)c1OC	inactive
C[C@]12C[C@]3(O)O[C@@H](O1)[C@]1(COC(=O)c4ccccc4)[C@H]3C[C@@]12O[C@@H]1O[C@H](CO)[C@@H](O)[C@H](O)[C@H]1O	inactive

SMILES	cytotoxicity call
C[C@@H]1CN([C@H](C)CO)C(=O)Cc2cc(NC(=O)Nc3ccc(C(F)(F)F)cc3)ccc2O[C@H]1CN(C)Cc1ccccc1	active
COC1CC(OC2C(C)=CCC3CC(CC4(CCC(C)C(C5CCCCC5)O4)O3)OC(=O)C3C=C(C)C(=NO)C4OCC(=CC=CC2C)C34O)OC(C)C1O (stereo unspecified)	active
Fc1cccc(-c2csc(COc3ccccc3Cl)n2)c1	inactive
Cc1ccc(S(=O)(=O)Nc2ccc3c(c2)CC(=O)N([C@H](C)CO)C[C@@H](C)[C@H](CN(C)Cc2ccc(Cl)c(Cl)c2)O3)cc1	inactive
CN(C)CC#Cc1ccc([C@@H]2[C@@H](CO)N3CCCCN(C(=O)CN(C)C)C[C@@H]23)cc1	inactive
COCC#Cc1cnc2c(c1)C(=O)N([C@@H](C)CO)C[C@H](C)[C@H](CN(C)C(=O)Nc1ccccc1OC)O2	inactive
O=C(C1=C[C@H](c2coc3ccccc3c2=O)C[C@H](OCCCCO)O1)N1CCN(Cc2ccc3c(c2)OCO3)CC1	inactive
Cc1ccc2cccc(OCCOc3ccccc3C(C)C)c2n1	inactive
COc1ccc(S(=O)(=O)Nc2ccc3c(c2)C(=O)N([C@@H](C)CO)C[C@H](C)[C@H](CN(C)Cc2ccc(C(F)(F)F)cc2)OCCCC[C@H](C)O3)cc1	active
C[C@@H]1CN([C@H](C)CO)C(=O)Cc2cc(NS(=O)(=O)c3ccc(F)cc3)ccc2O[C@@H]1CN(C)Cc1ccc(Oc2ccccc2)cc1	active
NCc1cn(-c2ccccc2)nc1C12CC3CC(CC(C3)C1)C2	active
C[C@H](CO)N1C[C@H](C)[C@@H](CN(C)C(=O)Nc2ccccc2F)Oc2ncc(Br)cc2C1=O	inactive
Cc1noc(C)c1S(=O)(=O)Nc1ccc2c(c1)C(=O)N([C@@H](C)CO)C[C@H](C)[C@@H](CN(C)S(=O)(=O)c1cn(C)cn1)O2	inactive
C[N+](C)(CCOc1ccccc1)Cc1ccccc1.O=C(O)c1cc2ccccc2c(Br)c1O	inactive
O=C(CN1CCOCC1)NCC[C@@H]1CC[C@H](NC(=O)Cc2ccccn2)[C@@H](CO)O1	inactive
COc1ccc([Si](C)(C)[C@@H]2[C@@H](CCO)O[C@]3(C(=O)N(Cc4ccccc4)c4ccc(N(C=O)c5ccccc5)cc43)[C@H]2C)cc1	inactive
C[C@H](CO)N1C[C@H](C)[C@@H](CN(C)C(=O)Nc2cccc3ccccc23)OCCCC[C@H](C)Oc2ccc(NC(=O)NC3CCCCC3)cc2C1=O	active
C[C@@H]1CN([C@@H](C)CO)C(=O)Cc2cc(NS(C)(=O)=O)ccc2O[C@H]1CN(C)Cc1ccc(C(F)(F)F)cc1	inactive
Cc1noc(C)c1NC(=O)Nc1ccc2c(c1)C(=O)N([C@@H](C)CO)C[C@@H](C)[C@@H](CN(C)C(=O)C1CCCCC1)OCCCC[C@@H](C)O2	inactive
COc1cccc(NC(=O)N2C[C@H](O)COC[C@@H]3O[C@@H](CC(=O)NC4Cc5ccccc5C4)CC[C@H]32)c1	inactive
COc1ccc(S(=O)(=O)Nc2ccc3c(c2)C(=O)N([C@@H](C)CO)C[C@@H](C)[C@@H](CN(C)Cc2ccc(C(F)(F)F)cc2)OCCCC[C@H](C)O3)cc1	inactive
C[C@@H]1CN([C@@H](C)CO)C(=O)c2cc(C#Cc3ccccc3F)cnc2O[C@@H]1CN(C)C(=O)Cc1ccncc1	inactive
Cc1ccc(S(=O)(=O)Nc2ccc3c(c2)C(=O)N([C@H](C)CO)C[C@H](C)[C@H](CN(C)Cc2ccc(-c4ccccc4)cc2)O3)cc1	active
